Compound activity as filed in PubChem.
Sampled rows, rich in hits. Any-hit rate of the full collection: about 28%.
CD11b adhes enh: CD11b/CD18-fibrinogen binding enhancement; P05107+P11215; K562 CD11b/CD18 adhesion to fibrinogen, ATPlite luminescence; activation, % at 10 µM; actives 0.07% (n = 93,000);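 active = 10 µM primary screen giving 50% or more activity, confirmed by 40% or more on retest at that dose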
CYP2C9 act: activators of human CYP2C9. P11712. AID 1024. recombinant CYP2C9, luciferin-H conversion, luminescence; hits give high values; factor 1 = untreated enzyme, 0 = blocked. actives 1.4% (n = 96,000). activation factor at 5 µM;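 active = activation factor of 2 or more for CYP2C9 at a 5 µM dose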;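 also: 0 = sulfaphenazole-blocked wells and 1 = vehicle-only wells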
Target sequence (P11712 whole entry, looked up): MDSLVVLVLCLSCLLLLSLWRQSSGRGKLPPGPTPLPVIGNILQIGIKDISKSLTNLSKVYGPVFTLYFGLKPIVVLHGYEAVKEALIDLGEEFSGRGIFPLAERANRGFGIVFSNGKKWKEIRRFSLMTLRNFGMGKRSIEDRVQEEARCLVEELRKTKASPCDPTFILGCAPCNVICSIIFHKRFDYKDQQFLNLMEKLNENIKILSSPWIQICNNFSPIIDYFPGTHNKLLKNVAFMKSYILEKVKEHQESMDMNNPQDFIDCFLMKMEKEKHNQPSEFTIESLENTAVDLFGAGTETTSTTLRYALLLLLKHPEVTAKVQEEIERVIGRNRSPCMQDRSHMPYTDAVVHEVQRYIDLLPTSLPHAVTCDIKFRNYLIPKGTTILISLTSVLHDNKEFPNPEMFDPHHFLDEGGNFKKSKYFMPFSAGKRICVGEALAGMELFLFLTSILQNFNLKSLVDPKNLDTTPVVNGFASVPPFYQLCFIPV
CD11b adhes inh: inhibitors of human CD11b/CD18 binding to fibrinogen; P05107+P11215; K562 CD11b/CD18 adhesion to fibrinogen, ATPlite luminescence; Mn2+ added to activate the integrin; inhibition, % at 10 µM; actives 0.54% (n = 93,000);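 active = primary inhibition of 50% or more at 10 µM, then 40% or more on retest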
CYP2C19 inh: blocks human cytochrome P450 2C19; actives 21% (n = 96,000); AID 778; inhibition, % at 5 µM; CYP2C19 Supersomes, luciferin-H EGE luminescence, 30 min; P33261;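 active = CYP2C19 inhibition above a set limit at 5 µM in the primary screen, cut at about 50% in these data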;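 also: plate controls were negative control wells for no effect and 2.5 mM tranylcypromine positive control for full effect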
CYP2C9 inhib: blocks human cytochrome P450 2C9; P11712; CYP2C9 Supersomes, luciferin-H conversion, luminescence; inhibition, % at 5 µM; actives 20% (n = 96,000); AID 777;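 active = blocking of liver enzyme CYP2C9 beyond about 50% at 5 µM, limit read from the data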
CYP2C19 act: increases human CYP2C19 enzyme activity. P33261. recombinant CYP2C19, luciferin-H EGE luminescence; hits give high values; 0 = fully inhibited enzyme, 1 = untreated enzyme. activation factor at 5 µM. 96,000 tested, under 10 active. AID 1025;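 active = activation factor of at least 2 at 5 µM in the primary screen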;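 also: 0 = wells with 2.5 mM tranylcypromine and 1 = vehicle-only wells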
* hit, by the source's call; x = no result given.

SMILES	CD11b adhes enh	CYP2C9 act	CD11b adhes inh	CYP2C19 inh	CYP2C9 inhib	CYP2C19 act
CCOC(=O)CSc1nnc(-c2ccccc2OC)o1	-1	2*	2	36	-95	0.6
Cc1c(C(=O)Nc2nccs2)sc2nc(-c3cccs3)cc(C(F)(F)F)c12	x	0.6	x	13	38	0.9
Cc1cccc(-c2nc(CSCC(=O)N3CCN(c4ccccn4)CC3)c(C)o2)c1	x	0.7	x	16	32	0.8
Cc1ccc(Nc2ccc(-n3ccnc3)nn2)cc1C	x	0	x	100*	99*	0
COc1ccnc(N=CNOCc2cccc(Cl)c2Cl)c1C#N	0	0.9	-37	58*	8	0.4
CN(CC(=O)O)Cc1nc2ccccc2[nH]1	-2	1	-3	5	5	1
O=c1c(Cl)c(N2CCN(c3ccc(F)cc3)CC2)cnn1C12CC3CC(CC(C3)C1)C2	3	x	32	x	x	x
O=C(Nc1ccc(-n2cnnn2)cc1)C1CCC1	2	0.6	16	51*	39	0.5
CC(=O)c1ccc(NCC(=O)N2CCN(c3ccccc3)CC2)cc1	41	0.8	-23	58*	23	0.4
CCC(=O)N1CCc2cc(S(=O)(=O)NCCC(=O)N3CCN(c4ccccn4)CC3)ccc21	8	0.9	-8	-15	8	1.1
CCN(CC)S(=O)(=O)c1cccc(-c2nnc(SCC(=O)NC3CCCCCC3)n2N)c1	-2	0.4	-39	57*	60*	0.4
O=C(NCC1COc2ccccc2O1)C1CCN(S(=O)(=O)c2cccc3nsnc23)CC1 (stereo not drawn)	x	1.7	x	59*	-66	0.4
Cc1ccccc1Cn1ccc(NC(=O)c2cnn3cccnc23)n1	2	0.5	-2	45	50*	0.5
Cc1ccc(C)n1CCN1CCN(C(=O)c2ccco2)CC1	-4	1	8	4	1	1
CC(=O)/C=C(/C)NC(Cc1c[nH]c2ccccc12)C(=O)O (stereo not drawn)	-3	1.1	17	-8	-12	1.1
CC(C)c1nnc(NC(=O)CC(=O)Nc2ccccc2C(=O)O)s1	3	0.9	27	15	9	0.8
CCOC(=O)c1cnc(SC2CC(=O)N(c3ccc(OC)c(OC)c3)C2=O)nc1N (stereo not drawn)	6	0.1	-44	38	92*	0.6
Cc1cc(C)c2c(N)c(C(=O)c3cccc(Cl)c3)sc2n1	-2	x	-8	x	x	x
Cc1cc(=O)[nH]c(SCCOc2cccc(C(F)(F)F)c2)n1	-2	1	11	18	-1	0.8
Cn1c(SCC(=O)NCc2cccs2)nnc1-c1cccs1	0	1.1	-17	-16	-14	1.2
Cc1ccc(CNc2nc(C)nc3sc4c(c23)CCC4)cc1	2	0.6	-9	9	43	0.9
CC(=O)Nc1cc(-c2nn(C)c(=O)c3ccccc23)ccc1N1CCOCC1	1	0.5	-26	28	50	0.7
O=C(Nc1ccsc1C(=O)NC1CCCCC1)c1ccccc1	-4	0.9	0	-6	10	1.1
Cc1nc(-c2coc3cc(OCC(=O)O)ccc3c2=O)cs1	-3	1.1	24	47	-5	0.5
Cc1ccccc1C(=O)Oc1ccc(Br)cc1C(=S)N1CCCC1	0	0.6	2	52*	41	0.5
CCOc1ccccc1C(=O)N(CCC(=O)OC)c1ccccn1	-4	0.9	1	53*	11	0.5
O=S(=O)(c1ccccc1)N1CCN(c2ncnc3sc(-c4ccccc4)cc23)CC1	-3	0.1	-1	82*	93*	0.2
COc1ccc(-c2nc(C#N)c(N3CCc4ccccc4C3)o2)cc1OC	x	0.8	x	55*	23	0.4
